Consider 53 molecules from the supplement of paper PMC9446081.

The structures appear in SMILES notation. Among all 39,000 compounds or so, about 220 (0.56%) showed activity. Only a selection was taken, and actives are over-represented in it overall. A number with no mark means an inactive call.
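Further: Wild-type cells incubated without shaking, value is the mean of two biological replicates.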

The test system of this assay is Escherichia coli K-12 BW25113. Briefly: relative growth (OD600 normalised to plate interquartile mean) (fraction); higher = less growth inhibition, active = 0.2 or less. The settings on record: 50 µM; LB; incubation time: overnight (16-24 h).
For the molecule `Cc1noc(C)c1NC(=O)N(C)C[C@H]1OCCCC[C@@H](C)Oc2ccc(NS(=O)(=O)c3ccccc3)cc2C(=O)N([C@@H](C)CO)C[C@H]1C`, the relative growth is 1.01.

Consider `Cc1noc(C)c1S(=O)(=O)Nc1ccc2c(c1)CC(=O)N([C@H](C)CO)C[C@@H](C)[C@H](CN(C)Cc1ccncc1)O2`, for which the relative growth is 0.995. Turning to `CC1=C(C(=O)O)N2C(=O)C(NC(=O)C(N)C3=CCC=CC3)C2SC1` (stereo not drawn), the relative growth is 1.07. On to `Cc1ccc(S(=O)(=O)N(C)C[C@H]2OCCCC[C@@H](C)Oc3ccc(NC(=O)Nc4c(C)noc4C)cc3C(=O)N([C@@H](C)CO)C[C@@H]2C)cc1`, for which the relative growth was 0.961. Regarding `C[C@H]1CN([C@@H](C)CO)C(=O)c2cccc(NS(=O)(=O)c3cccs3)c2O[C@@H]1CN(C)S(=O)(=O)c1ccc(F)cc1`, the relative growth was 1.02. Next, `CCc1c(C)[nH]c(=S)c(C#N)c1C`: 1.01; `C[C@H]1CN([C@@H](C)CO)C(=O)c2cc(N(C)C)ccc2O[C@H]1CN(C)S(C)(=O)=O`: 0.993. Next, `NCC[C@H](O)C(=O)N[C@@H]1C[C@H](N)[C@@H](O[C@H]2O[C@H](CN)[C@@H](O)[C@H](O)[C@H]2O)[C@H](O)[C@H]1O[C@H]1O[C@H](CO)[C@@H](O)[C@H](N)[C@H]1O`: 0.0379 (active); `CN[C@@H]1[C@H](O)[C@H](NC)[C@H]2O[C@@]3(O)C(=O)C[C@@H](C)O[C@H]3O[C@@H]2[C@H]1O`: 0.0458 (active); `CCC1OC(=O)CC(O)C(C)C(OC2OC(C)C(OC3CC(C)(O)C(O)C(C)O3)C(N(C)C)C2O)C(CC=O)CC(C)C(=O)C=CC(C)=CC1COC1OC(C)C(O)C(OC)C1OC.O=C(O)C(O)C(O)C(=O)O` (stereo not drawn): 1.09. As for `NCC1OC(OC2C(CO)OC(OC3C(O)C(N)CC(N)C3OC3OC(CN)C(O)C(O)C3N)C2O)C(N)C(O)C1O.O=S(=O)(O)O.O=S(=O)(O)O.O=S(=O)(O)O` (stereo not drawn), the relative growth is 1.2. For the molecule `CO[C@H]1CN(C)C(=O)c2ccc(NS(C)(=O)=O)cc2OC[C@H](C)N(C(=O)C2CCCCC2)C[C@@H]1C`, the relative growth was 0.962. Next, `CC1CCc2c(N3CCC(O)CC3)c(F)cc3c(=O)c(C(=O)O)cn1c23` (stereo not drawn): 0.0484 (active). Under `C[C@@H]1CN([C@@H](C)CO)C(=O)c2cc(Br)cnc2O[C@H]1CN(C)C(=O)c1ccc2c(c1)OCO2` stands 0.994. For `NC[C@H]1O[C@H](O[C@H]2[C@H](O[C@@H]3O[C@H](CO)[C@@H](O)[C@H]3O)[C@@H](O)[C@H](N)C[C@@H]2N)[C@H](N)[C@@H](O)[C@@H]1O`, the relative growth is 0.515. Regarding `O=c1[nH]c(=O)n(C2CC(O)C(CO)O2)cc1I` (stereo not drawn), the relative growth was 1.06.

As for `NCC1OC(OC2C(N)CC(N)C(OC3OC(CO)C(O)C(N)C3O)C2O)C(O)C(O)C1O.O=S(=O)(O)O` (stereo not drawn), the relative growth is 0.982. Regarding `CN[C@@H]1[C@H](O[C@H]2[C@H](O[C@@H]3[C@@H](O)[C@H](O)[C@@H](NC(=N)N)[C@H](O)[C@H]3NC(=N)N)O[C@@H](C)[C@]2(O)C=O)O[C@@H](CO)[C@H](O)[C@H]1O`, the relative growth was 0.972. With `COc1cc(N)ccn1`, the relative growth was 1.07. Regarding `CN1C(=O)c2cc(NC(=O)c3cccs3)ccc2OC[C@H]2O[C@H](CC(=O)NCC(F)(F)F)CC[C@H]21`, the relative growth was 1.

Regarding `C[C@@H]1CN([C@H](C)CO)C(=O)c2cc(-c3cccc(C(=O)N(C)C)c3)cnc2O[C@@H]1CN(C)S(=O)(=O)c1ccccc1`, the relative growth is 0.987. Next, `Cc1cn2nc([C@@H]3CCCCN3C(=O)c3cc(Cl)ccc3NS(C)(=O)=O)cc2nc1N1CC[C@H](N)C1`: 0.981; `O=C(O)CCC(=O)N1CC(=O)Nc2ccccc21`: 0.964. Under `CCC1OC(=O)C(C)C(OC2CC(C)(OC)C(O)C(C)O2)C(C)C(OC2OC(C)CC(N(C)C)C2O)C(C)(OC)CC(C)C(=O)C(C)C(O)C1(C)O` (stereo not drawn) stands 0.536. For the molecule `CC1=C(C(=O)O)N2C(=O)[C@@H](NC(=O)[C@H](N)C3=CCC=CC3)[C@H]2SC1`, the relative growth is 1.03.

Consider `CCC1OC(=O)C(C)C(OC2CC(C)(OC)C(O)C(C)O2)C(C)C(OC2OC(C)CC(N(C)C)C2O)C(C)(O)CC(C)C(=O)C(C)C(O)C1(C)O.CCCCCCCCCCCCCCCCCC(=O)O` (stereo not drawn), for which the relative growth was 0.665.

Turning to `CON=C(C(=O)NC1C(=O)N2C(C(=O)O)=C(C[N+]3(C)CCCC3)CSC12)c1csc(N)n1.[Cl-]` (stereo not drawn), the relative growth was 0.0437 (active). In the case of `CCCN1C[C@H](C)[C@@H](O)[C@](C)(O)[C@@H](CC)OC(=O)[C@H](C)[C@@H](O[C@H]2C[C@@](C)(OC)[C@@H](O)[C@H](C)O2)[C@H](C)[C@@H](O[C@@H]2O[C@H](C)C[C@H](N(C)C)[C@H]2O)[C@](C)(O)C[C@H]1C`, the relative growth is 0.116 (active). Next, `CNC(=O)CN1CCOC[C@@]2(C1)CN(C(=O)c1ccn[nH]1)CCO2`: 0.952; `C[C@@H]1CN([C@@H](C)CO)C(=O)c2cc(N(C)C)ccc2O[C@@H](C)CCCCO[C@@H]1CN(C)C(=O)Nc1ccc(C(F)(F)F)cc1`: 0.928; `CCCCCCCCCC(=O)N[C@@H](Cc1c[nH]c2ccccc12)C(=O)N[C@H](CC(N)=O)C(=O)N[C@@H](CC(=O)O)C(=O)N[C@@H]1C(=O)NCC(=O)N[C@@H](CCCN)C(=O)N[C@@H](CC(=O)O)C(=O)N[C@H](C)C(=O)N[C@@H](CC(=O)O)C(=O)NCC(=O)N[C@H](CO)C(=O)N[C@@H]([C@H](C)CC(=O)O)C(=O)N[C@@H](CC(=O)c2ccccc2N)C(=O)O[C@@H]1C`: 0.952.

As for `CCC(=O)OC1C(OC2C(C)C(OC3CC(C)(OC)C(O)C(C)O3)C(C)C(=O)OC(CC)C(C)(O)C(O)C(C)C(=O)C(C)CC2(C)O)OC(C)CC1N(C)C.CCCCCCCCCCCCOS(=O)(=O)O` (stereo not drawn), the relative growth is 0.953.

As for `NNC(=O)c1c(O)c2c([nH]c1=O)CCCC2`, the relative growth is 0.95. Next, `O=C1C[C@]2(c3ccc([N+](=O)[O-])cc3)C(=O)N(C3CC3)c3cc(CO)ccc3[C@H]2N1CC12CC3CC(CC(C3)C1)C2`: 1.01. Next, `C[C@@H]1CN([C@H](C)CO)C(=O)Cc2cc(NS(=O)(=O)c3cccs3)ccc2O[C@@H]1CN(C)Cc1ccc(Cl)c(Cl)c1`: 1.01; `CO[C@@H]1[C@@H](OC(=O)c2ccc(C)[nH]2)[C@@H](O)[C@@H](Oc2ccc3c(c2C)OC(=O)[C@H](NC(=O)c2[nH]cc(CC(=O)Nc4cc5ccc(O[C@@H]6OC(C)(C)[C@H](OC)[C@@H](OC(=O)c7ccc(C)[nH]7)[C@H]6O)c(C)c5oc4=O)c2C)C3)CC1(C)C`: 0.0629 (active). Next, `N[C@@H]1CC[C@@H](c2ccc(Cl)c(Cl)c2)c2ccccc21`: 0.0794 (active). As to `COc1ccc(CNC(=O)C[C@@H]2CC[C@H]3[C@@H](COc4ccc(NC(=O)C5CC5)cc4C(=O)N3C)O2)cc1`, the relative growth was 1.03. Under `COc1ccc2c(c1OCc1ccccc1)C[C@@H](C(=O)O)N(C(=O)C(c1ccccc1)c1ccccc1)C2` stands 1.02; under `CC[C@@H](C)CCCCC(=O)N[C@@H](CCN)C(=O)N[C@H](C(=O)N[C@@H](CCN)C(=O)N[C@H]1CCNC(=O)[C@H]([C@@H](C)O)NC(=O)[C@H](CCN)NC(=O)[C@H](CCN)NC(=O)[C@H](CC(C)C)NC(=O)[C@@H](Cc2ccccc2)NC(=O)[C@@H](CCN)NC1=O)[C@@H](C)O`, 0.0424 (active); under `C[C@H](CO)N1C[C@H](C)[C@@H](CN(C)Cc2ccc(Oc3ccccc3)cc2)Oc2c(NC(=O)Nc3ccc(C(F)(F)F)cc3)cccc2C1=O`, 0.795. In the case of `Cc1ccc(C(=O)O)c(=O)n1C`, the relative growth was 1.02. In the case of `CCCCCCO[C@@H](C)c1cccc(-c2csc(NC(=O)c3cc(Cl)c(/C=C(\C)C(=O)O)c(Cl)c3)n2)c1OC`, the relative growth was 0.777.

Take `C[C@H](CO)N1C[C@H](C)[C@@H](CN(C)C(=O)CN(C)C)Oc2ncc(-c3ccc(C(=O)N(C)C)cc3)cc2C1=O`: the relative growth was 0.975. As for `C[C@H](CCC(=O)NCCS(=O)(=O)O)[C@H]1CC[C@H]2[C@@H]3[C@H](O)C[C@@H]4C[C@H](O)CC[C@]4(C)[C@H]3C[C@H](O)[C@]12C`, the relative growth was 1.01.

`C[C@@H]1CN([C@H](C)CO)C(=O)Cc2cc(NC(=O)CCCN(C)C)ccc2O[C@@H]1CN(C)S(=O)(=O)c1ccc(Cl)cc1`: the relative growth was 0.973. Turning to `CC(C)NC(=O)N(C)C[C@@H]1Oc2ccc(NC(=O)Cc3ccccc3)cc2CC(=O)N([C@H](C)CO)C[C@H]1C`, the relative growth was 0.977. Turning to `CN[C@@H]1[C@H](O[C@H]2[C@H](O[C@@H]3[C@@H](O)[C@H](O)[C@@H](NC(=N)N)[C@H](O)[C@H]3NC(=N)N)O[C@@H](C)[C@]2(O)CO)O[C@@H](CO)[C@H](O)[C@H]1O.CN[C@@H]1[C@H](O[C@H]2[C@H](O[C@@H]3[C@@H](O)[C@H](O)[C@@H](NC(=N)N)[C@H](O)[C@H]3NC(=N)N)O[C@@H](C)[C@]2(O)CO)O[C@@H](CO)[C@H](O)[C@H]1O`, the relative growth was 0.11 (active). Under `CN(C)CC(=O)N[C@@H]1CC[C@@H](CC(=O)O)O[C@@H]1CO` stands 0.983; under `CC[C@H]1OC(=O)[C@H](C)[C@@H](O[C@H]2C[C@@](C)(OC)[C@@H](O)[C@H](C)O2)[C@H](C)[C@@H](O[C@@H]2O[C@H](C)C[C@H](N(C)C)[C@H]2O)[C@](C)(OC)C[C@@H](C)C(=O)[C@H](C)[C@@H](O)[C@]1(C)O`, 0.0351 (active). Under `NCCC(O)C(=O)NC1CC(N)C(OC2OC(CN)C(O)C(O)C2O)C(O)C1OC1OC(CO)C(O)C(N)C1O.O` (stereo not drawn) stands 0.0465 (active); under `OC[C@@H](O)[C@@H](O)[C@@H](O)[C@@H](O)[C@@H](O)CO`, 1; under `COC12C(COC(N)=O)C3=C(C(=O)C(C)=C(N)C3=O)N1CC1NC12` (stereo not drawn), 0.0503 (active).
